Experimental data reported in PubChem BioAssay (NCI).
About 83,000 compounds went through this panel and 20% of them were active in at least one assay; those are over-represented in the sample as a whole.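 Treatment: one concentration, 48 hours, 96-well format. Scoring: percent growth, with anything below 10 considered active.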 A number with no mark means an inactive call. Calls of active or inactive are those of the source.

Experiments:
Test in all cases: NCI-60 one-dose screen, 48 h (100 = growth as untreated, 0 = no growth, -100 = all killed)
Settings in all cases: 10 µM unless noted
NCI-H23 lung = test system: NCI-H23 lung
NCI-H226 lung = test system: NCI-H226 lung
NCI-H322M lung = test system: NCI-H322M lung
HOP-62 NSCLC = test system: HOP-62 NSCLC
NCI-H460 lung = test system: NCI-H460 lung
HOP-92 NSCLC = test system: HOP-92 NSCLC
NCI-H522 lung = test system: NCI-H522 lung
A549/ATCC NSCLC = test system: A549/ATCC NSCLC
786-0 renal = test system: 786-0 renal
COLO 205 colon = test system: COLO 205 colon
DU-145 prostate = test system: DU-145 prostate
K-562 leukemia = test system: K-562 leukemia
MALME-3M melanoma = test system: MALME-3M melanoma
MDA-MB-231 breast = test system: MDA-MB-231 breast
RXF 393 renal = test system: RXF 393 renal
SF-268 CNS = test system: SF-268 CNS
SF-295 CNS = test system: SF-295 CNS
SF-539 CNS = test system: SF-539 CNS
UACC-257 melanoma = test system: UACC-257 melanoma
M14 melanoma = test system: M14 melanoma

Structure (SMILES)	growth (NCI-H23 lung)	growth (NCI-H226 lung)	growth (NCI-H322M lung)	growth (HOP-62 NSCLC)	growth (NCI-H460 lung)	growth (HOP-92 NSCLC)	growth (NCI-H522 lung)	growth (A549/ATCC NSCLC)	growth (786-0 renal)	growth (COLO 205 colon)	growth (DU-145 prostate)	growth (K-562 leukemia)	growth (MALME-3M melanoma)	growth (MDA-MB-231 breast)	growth (RXF 393 renal)	growth (SF-268 CNS)	growth (SF-295 CNS)	growth (SF-539 CNS)	growth (UACC-257 melanoma)	growth (M14 melanoma)
C[C@]12CC[C@@H]3c4cc(OC(F)F)c(OS(N)(=O)=O)cc4CC[C@H]3[C@@H]1CC[C@@H]2OS(N)(=O)=O	36.2%	93.2%	65.7%	44.4%	15.1%	57.3%	45.7%	43.5%	67.5%	116%	42.1%	16.8%	41%	54%	42.1%	49.7%	27.3%	26%	62.2%	31.1%
BrCCCc1n(Cc2ccc3ccccc3c2)c2ccccc2[n+]1Cc1ccc2ccccc2c1	-81.3% (active)	-72.6% (active)	11.9%	-65.7% (active)	-88.4% (active)	-77% (active)	-52.3% (active)	-54.1% (active)	-90.7% (active)	-61.2% (active)	-62.4% (active)	-13% (active)	-73.2% (active)	-60.8% (active)	-77.6% (active)	-75.4% (active)	-91.1% (active)	-74.9% (active)	-55.7% (active)	-60.4% (active)
Cc1onc2c(-c3ccccc3)n[nH]c(=O)c12	100%	110%	72.5%	90.2%	109%	52.3%	94.4%	114%	95%	146%	110%	69.8%	81.5%	100%	122%	121%	97.1%	93.8%	122%	105%
COc1ccc(CN2c3ccccc3CCc3ccccc32)cc1F	38.7%	52.9%	57.6%	36.8%	6.64% (active)	36.4%	-36% (active)	21.2%	33.9%	-13.9% (active)	8.55% (active)	6.04% (active)	84.3%	17.5%	17.8%	38.9%	11.7%	-16.2% (active)	62%	-8.51% (active)
COc1cc(/C=C/c2c(C(C)=O)c(C)nc3ccccc23)cc(OC)c1OC	52.8%	52.4%	51.3%	42.4%	15%	47.8%	24.6%	53.4%	42.4%	19%	42.1%	13.8%	52.5%	43.1%	10.8%	49.3%	20.1%	7.46% (active)	59.6%	25.9%
Cc1cccc2c(=O)c3c(sc12)c(NCc1ccccc1)nc1ccccc13	84.5%	76.3%	89.9%	87.5%	54.8%	111%	81.6%	92%	100%	87.2%	102%	101%	110%	89.4%	107%	107%	98.9%	102%	104%	103%
O=C(CSc1nccc(Nc2ccc(S(=O)(=O)Nc3nccs3)cc2)n1)c1ccc(C(F)(F)F)cc1	88.1%	89.2%	106%	113%	107%	90.8%	84.4%	99.6%	99.7%	112%	114%	114%	102%	120%	95.5%	110%	96.7%	95.7%	99.3%	100%
COc1cccc(-c2nc(-c3ccc(NC(=O)C(C)C)cc3)[nH]c2-c2ccnc(Br)c2)c1	51.3%	43.5%	43.7%	24.1%	31.8%	43.4%	19.5%	38.8%	-14.1% (active)	30.1%	61.4%	1.17% (active)	34.4%	52.3%	-31% (active)	51.6%	-42.9% (active)	16%	52.8%	40.2%
